Bioassay records: PubChem BioAssay, Sanford-Burnham Center for Chemical Genomics
A selection: hits, their analogues and other compounds. The true share with any hit is near 4.1%.
FAS-TE inh: FAS thioesterase (human) inhibition; P49327; recombinant FAS-TE, OMFH fluorogenic substrate, fluorescence endpoint; inhibition, % at 15 µM; 360,000 compounds, 0.67% hits;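 active means compounds whose normalised, plate-corrected inhibition of enzyme fluorescence in the single-dose primary screen is 50% or more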
MPTP block: inhibitors of mitochondrial permeability transition pore | 360,000 compounds, 1.4% hits | isolated mouse mitochondria, Ca2+ swelling absorbance, 30 min | inhibition, % at 10 µM;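 active means inhibition of 50% or more, scaled per plate between neutral and stimulator controls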
MIN6 prolif: induces beta-cell replication in MIN6 cells. 330,000 compounds, 0.29% hits. MIN6 cells proliferation, ATPlite luminescence, 48 h; cells starved in 0.2% serum; 100% = growth in 10% serum. proliferation, % at 10 µM. AID 2380;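 active means compounds whose signal lies at least 3.5 SD above the mean of all wells on their plate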
GRIN3A LBD mod: modulators (binders) of human NR3A ligand-binding domain; NR3A LBD differential scanning fluorimetry, Tm shift; 0% = protein alone, 100% = glycine-bound protein; Tm shift relative to glycine control, % at 25 µM; 340,000 compounds, 2.5% hits; AID 1259313;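 active means melting temperature shift of at least 10% of the positive control shift, at one fixed dose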
p-CIP stab down: compounds decreasing mouse p/CIP protein stability; decrease of EGFP signal, % at 10 µM; F442A p/CIP-EGFP cells, EGFP fluorescence, 16 h; 290,000 compounds, 0.01% hits;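 active means EGFP signal decrease of at least 30% at 10 µM or well 3 SD below plate mean, unless failing retest; inactive means the rest, including hits failing retest or dose response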
FAS-TE conf: FAS thioesterase (human) inhibition, confirmation; shares compounds with FAS-TE inh; recombinant FAS-TE, OMFH fluorogenic substrate, fluorescence; 2,300 compounds, 45% hits; inhibition, % at 15 µM;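 active means compounds inhibiting the enzyme by at least 50% at 15 µM in any one of the replicates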
A number is an active result; - = inactive; . = not tested or not shown.

SMILES | FAS-TE inh | MPTP block | MIN6 prolif | GRIN3A LBD mod | p-CIP stab down | FAS-TE conf
Cc1ccccc1-n1c(SCC(=O)N/N=C/C=C/c2ccccc2[N+](=O)[O-])nc2ccccc2c1=O | 79 | - | - | - | - | -
CCOC(=O)c1cc(OC)c2cccc(CN3CCCC(C)(C(=O)NCCOC)C3)c2c1 (stereo not given) | - | - | . | . | . | .
CCN(CC)S(=O)(=O)c1ccc(Cl)c(NC(=S)NC(=O)C2CCCC2)c1 | - | - | - | - | . | .
CCOC1=C2[C@H](c3cccs3)N(S(=O)(=O)c3ccc(C)cc3)C[C@H]2n2c(=O)n(-c3ccccc3)c(=O)n2C1 | 73 | - | . | . | . | -
COc1ccc2c(c1)OC[C@H]1[C@H]2N2C(=O)c3cc(F)ccc3NC(=O)[C@@]2(C)[C@H]1c1ccccc1 | 74 | - | - | - | . | -
O=C1C2C3C=CC(c4ccccc4)(C2C(=O)N1c1cccc(Cl)c1)C1C(=O)N(c2cccc(Cl)c2)C(=O)C31 (stereo not given) | 65 | - | - | 23 | - | -
CC1(C(=O)NCc2cccs2)CCN1CCc1ccccc1 (stereo not given) | - | - | . | . | . | .
CCCC(=O)Nc1cc2c(cc1C(C)=O)OCCO2 | - | - | - | - | - | .
Cc1ccc(C2NC(c3ccc(C)cc3)C([N+](=O)[O-])C(C)(C)C2[N+](=O)[O-])cc1 (stereo not given) | 60 | - | - | - | - | -
Cc1cc(C)c(SSc2nnnn2-c2ccccc2)c(C)c1 | - | - | . | . | . | .
Cc1ccc(-c2cc(C(=O)N/N=C/c3cccnc3)n[nH]2)o1 | - | - | - | - | - | .
COc1cc(N(C)C)c([N+](=O)[O-])cc1C(=O)NC(C)CNc1ccc([N+](=O)[O-])cc1Cl (stereo not given) | 70 | - | - | - | - | 59
CCc1ccc(C(=O)CSc2nc(C)cc(=O)[nH]2)cc1 | - | - | - | - | - | .
CC(C)NC(=O)c1onc(CSc2nc3ccccc3[nH]2)c1C(=O)NC(C)C | - | - | - | - | - | .
CCOC(=O)CSC1=Nc2ccccc2C2=NC(CC(=O)NCc3ccccc3)C(=O)N12 (stereo not given) | - | - | - | - | - | .
CCN(CC)S(=O)(=O)c1ccc(N2CCOCC2)c(NC(=O)c2ccc3ccccc3c2)c1 | 52 | - | - | - | - | -
Cc1ccccc1S(=O)(=O)N1C[C@H]2[C@H]3C(=O)N(C4CCCCC4)C(=O)[C@H]3CC(=O)[C@H]2[C@@H]1c1ccc(Cl)cc1 | 73 | - | . | . | . | -
O=C(CCC(=O)Nc1cccc(Cl)c1)N/N=C/c1cc([N+](=O)[O-])ccc1O | 65 | - | - | - | - | 83
O=C1Nc2ccccc2N=C(c2ccccc2)c2ccccc21 | - | - | - | - | - | .
CCOC1=C2CN(S(=O)(=O)c3ccccc3)[C@H](c3ccccc3)C[C@H]2n2c(=O)n(-c3ccccc3)c(=O)n2C1 | 80 | - | . | . | . | -
O=C(CCNC(=O)c1ccc([N+](=O)[O-])cc1)NCCc1ccccc1 | 60 | - | - | - | - | 46
O=C(O)c1cc(NN=Nc2ccc(Br)cc2)cc([N+](=O)[O-])c1 | 69 | - | - | - | - | 75
CN(C)S(=O)(=O)c1ccc2c(c1)C(=NO)c1cc(S(=O)(=O)N(C)C)ccc1-2 | - | - | - | - | - | .
COC(=O)N1C(=O)[C@](c2ccccc2)(C2CCCC2)N1C(=O)OC | 80 | - | - | - | - | 90
COc1ccc(-c2cc(C(=O)Nc3sc4c(c3C#N)CCCC4)c3ccccc3n2)cc1OC | 51.6 | - | - | - | - | -
COC(=O)c1ccc(Nc2nnc(-c3ccc(C)c(S(=O)(=O)NCC4CCCO4)c3)c3ccccc23)cc1 (stereo not given) | 67 | - | - | - | - | -
COC(=O)Nc1cc([N+](=O)[O-])ccc1OC | - | - | - | - | - | .
O=C(CSc1ccc([N+](=O)[O-])cn1)Nc1ccc2c(c1)OCO2 | 86 | - | - | - | - | 57
Cc1ccccc1N=Nc1c(O)[nH]c2ccccc12 | - | - | - | - | . | .
CCCCc1c(-c2cccc(Cl)c2)ncn1CCc1ccccc1OC | - | - | . | . | . | .
